Assay results reported in PubChem BioAssay AID1159580 (chemical genetic matrix, 2015).
Hit rate of the full screen: of about 5,500 compounds, about 2,000 (36%) were called active. Not shown: some 18% with an inconclusive outcome. Some of the results follow. Values without a mark were called inactive. No stated cut-off is given here; in the data, active means normalized growth mostly below about 0.91 (no sharp cut-off); inconclusive means no clear call, values can overlap the other calls; inactive means mostly above about 0.92.

Assay: chemical genetic growth profiling, strain panel (AID 1159580);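 further: tested at 20 µM; growth read once vehicle control cultures reached saturation at 30 °C; 1 = growth at the plate median or of vehicle wells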
Conditions: growth OD

With `O[C@H]1C=C2CCN3Cc4cc5c(cc4C(C23)[C@@H]1O)OCO5` (stereo partly specified) the normalized growth (S. cerevisiae deletion strains, locus YBR021W, strain FUR4, stronger effect = lower value) was 1.05, the normalized growth (S. cerevisiae deletion strains, locus YBR229C, strain ROT2, stronger effect = lower value) was 0.665 (active) and the normalized growth (S. cerevisiae deletion strains, locus YCL029C, strain bik1, stronger effect = lower value) was 0.331 (active). The normalized growth (S. cerevisiae deletion strains, locus YDL035C, strain GPR1, stronger effect = lower value) was 0.434 (active), the normalized growth (S. cerevisiae deletion strains, locus YDL074C, strain BRE1, stronger effect = lower value) was 0.485 (active) and the normalized growth (S. cerevisiae deletion strains, locus YDL101C, strain DUN1, stronger effect = lower value) was 0.575 (active). For the same molecule, the normalized growth (S. cerevisiae deletion strains, locus YDL185W, strain tfp1, stronger effect = lower value) was 0.965, the normalized growth (S. cerevisiae deletion strains, locus YDL192W, strain arf1, stronger effect = lower value) was 0.591 (active) and the normalized growth (S. cerevisiae deletion strains, locus YDR101C, strain arx1, stronger effect = lower value) was 0.272 (active). The normalized growth (S. cerevisiae deletion strains, locus YDR162C, strain NBP2, stronger effect = lower value) was 0.566 (active), the normalized growth (S. cerevisiae deletion strains, locus YDR318W, strain mcm21, stronger effect = lower value) was 0.466 (active) and the normalized growth (S. cerevisiae deletion strains, locus YDR388W, stronger effect = lower value) was 0.514 (active). The normalized growth (S. cerevisiae deletion strains, locus YDR502C, strain sam2, stronger effect = lower value) was 0.412 (active), the normalized growth (S. cerevisiae deletion strains, locus YEL061C, strain CIN8, stronger effect = lower value) was 0.737 (active) and the normalized growth (S. cerevisiae deletion strains, locus YER110C, stronger effect = lower value) was 0.573 (active). For the same molecule, the normalized growth (S. cerevisiae deletion strains, locus YER155C, strain BEM2, stronger effect = lower value) was 0.87 (active), the normalized growth (S. cerevisiae deletion strains, locus YER167W, strain BCK2, stronger effect = lower value) was 0.5 (active) and the normalized growth (S. cerevisiae deletion strains, locus YGL078C, strain dbp3, stronger effect = lower value) was 0.812 (active). For the same molecule, the normalized growth (S. cerevisiae deletion strains, locus YGL086W, strain mad1, stronger effect = lower value) was 0.541 (active), the normalized growth (S. cerevisiae deletion strains, locus YGL248W, strain PDE1, stronger effect = lower value) was 0.398 (active) and the normalized growth (S. cerevisiae deletion strains, locus YGR078C, strain PAC10, stronger effect = lower value) was 0.615 (active). The normalized growth (S. cerevisiae deletion strains, locus YGR135W, strain pre9, stronger effect = lower value) was 0.459 (active), the normalized growth (S. cerevisiae deletion strains, locus YGR252W, strain gcn5, stronger effect = lower value) was 0.636 (active) and the normalized growth (S. cerevisiae deletion strains, locus YHR079C, strain IRE1 (second series), stronger effect = lower value) was 0.38 (active). For the same molecule, the normalized growth (S. cerevisiae deletion strains, locus YHR094C, strain hxt1, stronger effect = lower value) was 0.478 (active), the normalized growth (S. cerevisiae deletion strains, locus YHR129C, strain ARP1, stronger effect = lower value) was 0.613 (active) and the normalized growth (S. cerevisiae deletion strains, locus YHR200W, strain rpn10, stronger effect = lower value) was 0.549 (active). For the same molecule, the normalized growth (S. cerevisiae deletion strains, locus YIL066C, strain RNR3, stronger effect = lower value) was 0.678 (active), the normalized growth (S. cerevisiae deletion strains, locus YIL073C, strain SPO22, stronger effect = lower value) was 0.402 (active) and the normalized growth (S. cerevisiae deletion strains, locus YIL125W, strain kgd1, stronger effect = lower value) was 0.857 (active). For the same molecule, the normalized growth (S. cerevisiae deletion strains, locus YIR030C, strain dcg1, stronger effect = lower value) was 0.558 (active), the normalized growth (S. cerevisiae deletion strains, locus YJL095W, strain BCK1, stronger effect = lower value) was 0.448 (active) and the normalized growth (S. cerevisiae deletion strains, locus YJL134W, strain LCB3, stronger effect = lower value) was 0.757 (active). For the same molecule, the normalized growth (S. cerevisiae deletion strains, locus YJL168C, strain set2, stronger effect = lower value) was 0.837 (active), the normalized growth (S. cerevisiae deletion strains, locus YJL187C, strain SWE1 (second series), stronger effect = lower value) was 0.373 (active) and the normalized growth (S. cerevisiae deletion strains, locus YJR075W, strain HOC1, stronger effect = lower value) was 0.53 (active). For the same molecule, the normalized growth (S. cerevisiae deletion strains, locus YKL009W, strain mrt4, stronger effect = lower value) was 0.858 (active), the normalized growth (S. cerevisiae deletion strains, locus YKL068W, stronger effect = lower value) was 0.953 and the normalized growth (S. cerevisiae deletion strains, locus YKL085W, strain MDH1 (second series), stronger effect = lower value) was 0.897 (active). The normalized growth (S. cerevisiae deletion strains, locus YKL085W, strain MDH1, stronger effect = lower value) was 0.897 (active), the normalized growth (S. cerevisiae deletion strains, locus YKL190W, strain CNB1, stronger effect = lower value) was 0.659 (active) and the normalized growth (S. cerevisiae deletion strains, locus YKR001C, strain vps1, stronger effect = lower value) was 0.558 (active). The normalized growth (S. cerevisiae deletion strains, locus YLR039C, strain RIC1, stronger effect = lower value) was 1.08, the normalized growth (S. cerevisiae deletion strains, locus YLR058C, strain SHM2, stronger effect = lower value) was 0.395 (active) and the normalized growth (S. cerevisiae deletion strains, locus YLR102C, strain apc9, stronger effect = lower value) was 0.49 (active). The normalized growth (S. cerevisiae deletion strains, locus YLR268W, strain sec22, stronger effect = lower value) was 0.454 (active), the normalized growth (S. cerevisiae deletion strains, locus YLR330W, strain CHS5, stronger effect = lower value) was 0.656 (active) and the normalized growth (S. cerevisiae deletion strains, locus YLR342W, strain FKS1 (second series), stronger effect = lower value) was 0.483 (active). The normalized growth (S. cerevisiae deletion strains, locus YLR371W, strain rom2, stronger effect = lower value) was 0.55 (active), the normalized growth (S. cerevisiae deletion strains, locus YLR418C, strain cdc73, stronger effect = lower value) was 0.707 (active) and the normalized growth (S. cerevisiae deletion strains, locus YML016C, strain PPZ1, stronger effect = lower value) was 0.632 (active). The normalized growth (S. cerevisiae deletion strains, locus YML032C, strain rad52, stronger effect = lower value) was 0.367 (active), the normalized growth (S. cerevisiae deletion strains, locus YML124C, strain tub3, stronger effect = lower value) was 0.538 (active) and the normalized growth (S. cerevisiae deletion strains, locus YMR078C, strain ctf18, stronger effect = lower value) was 0.713 (active). For the same molecule, the normalized growth (S. cerevisiae deletion strains, locus YMR223W, strain ubp8, stronger effect = lower value) was 0.33 (active), the normalized growth (S. cerevisiae deletion strains, locus YMR307W, strain GAS1, stronger effect = lower value) was 1.35 and the normalized growth (S. cerevisiae deletion strains, locus YNL067W, strain RPL9B, stronger effect = lower value) was 0.495 (active). The normalized growth (S. cerevisiae deletion strains, locus YNL128W, strain TEP1, stronger effect = lower value) was 0.466 (active), the normalized growth (S. cerevisiae deletion strains, locus YNL233W, strain BNI4, stronger effect = lower value) was 0.557 (active) and the normalized growth (S. cerevisiae deletion strains, locus YNL250W, strain rad50, stronger effect = lower value) was 0.852 (active). The normalized growth (S. cerevisiae deletion strains, locus YNL271C, strain bni1, stronger effect = lower value) was 0.908 (active), the normalized growth (S. cerevisiae deletion strains, locus YNL298W, strain CLA4, stronger effect = lower value) was 0.931 and the normalized growth (S. cerevisiae deletion strains, locus YNL307C, strain MCK1, stronger effect = lower value) was 0.694 (active). For the same molecule, the normalized growth (S. cerevisiae deletion strains, locus YNR052C, strain pop2, stronger effect = lower value) was 0.605 (active), the normalized growth (S. cerevisiae deletion strains, locus YOL006C, strain TOP1, stronger effect = lower value) was 0.726 and the normalized growth (S. cerevisiae deletion strains, locus YOL012C, strain htz1) was 2.41 [resistant] (active). For the same molecule, the normalized growth (S. cerevisiae deletion strains, locus YOL147C, strain pex11, stronger effect = lower value) was 0.498 (active), the normalized growth (S. cerevisiae deletion strains, locus YOR061W, strain CKA2, stronger effect = lower value) was 0.565 (active) and the normalized growth (S. cerevisiae deletion strains, locus YOR069W, strain VPS5, stronger effect = lower value) was 0.657 (active). For the same molecule, the normalized growth (S. cerevisiae deletion strains, locus YOR136W, strain idh2, stronger effect = lower value) was 0.731 (active), the normalized growth (S. cerevisiae deletion strains, locus YOR144C, strain elg1, stronger effect = lower value) was 0.47 (active) and the normalized growth (S. cerevisiae deletion strains, locus YOR184W, strain ser1, stronger effect = lower value) was 0.545 (active). For the same molecule, the normalized growth (S. cerevisiae deletion strains, locus YOR316C, strain cot1, stronger effect = lower value) was 0.599 (active), the normalized growth (S. cerevisiae deletion strains, locus YPL055C, strain LGE1, stronger effect = lower value) was 0.627 (active) and the normalized growth (S. cerevisiae deletion strains, locus YPL241C, strain CIN2, stronger effect = lower value) was 0.74 (active). For the same molecule, the normalized growth (S. cerevisiae deletion strains, locus YPR119W, strain clb2, stronger effect = lower value) was 0.715 (active), the normalized growth (S. cerevisiae deletion strains, locus YPR141C, strain kar3, stronger effect = lower value) was 0.976 and the normalized growth (S. cerevisiae deletion strains, locus YPR163C, strain tif3, stronger effect = lower value) was 0.931. The normalized growth (S. cerevisiae deletion strains, locus YPR167C, strain met16, stronger effect = lower value) was 0.523 (active), the normalized growth (S. cerevisiae deletion strains, strain wtn01, stronger effect = lower value) was 0.449 (active) and the normalized growth (S. cerevisiae strains, strain wild type, stronger effect = lower value) was 0.448 (active).
